Experimental data taken from PubChem BioAssay AID686979 (National Center for Advancing Translational Sciences (NCATS), 2013).
The whole screen tested about 420,000 compounds, of which about 50,000 (12%) were called active. Roughly 26% stayed inconclusive and do not appear here. Calls come from the whole dose curve; as a rule, active = well fitted inhibition curve with a large enough effect; inconclusive = small, poorly fitted or top-dose-only effect; inactive = flat fitted curve, though single readings scatter. What follows is part of a selection rich in actives, with near analogues and random picks from the rest. Entries that show only a call come without a potency. *1 amine or outer side, *2 acyl side, *3 side chain or, on linkers, in order; H or OH if unused. Where a SMILES comes first, the peptide text is derived from it. Bridges are numbered along the chain shown (N, C = ends). [ ]: non-standard residue; d: D form. The star is where a group is joined. X12 = NC1=N[C@@H]([C@H](N[*:1])C(=O)[*:2])C[C@H](O)N1; ΔAla(Z-3-ureido) = NC(=O)N/C=C(\N)C(=O)O; β3hOrn = NCCC[C@H](N)CC(=O)*; Dap = NC[C@H](N)C(=O)O

assay: qHTS for Inhibitors of human tyrosyl-DNA phosphodiesterase 1 (TDP1): qHTS in cells in presence of CPT; conditions: chicken DT40 Tdp1-/-;hTDP1 cells + 20 nM CPT, ATP luminescence, 48 h; series mostly up to 46.2 µM; note: nearly all actives have a fitted effect of over 55% in size
In short: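 Chicken DT40 Tdp1-/- cells stably complemented with human TDP1 were seeded at 400 cells/well in medium containing 20 nM camptothecin, exposed to pin-transferred compounds, and grown at 37 °C for at least 48 hr. Viability was read as ATP luminescence.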
Potency is the fitted concentration of half-maximal effect.

Row | Structure (SMILES) | Potency
1 | O=C(COC(=O)/C=C/c1ccc(Br)o1)Nc1cccc(S(=O)(=O)N2CCOCC2)c1 | inactive
2 | Cc1oc(C(N)=O)cc1COc1ccc(C(N)=O)cc1 | inactive
3 | CC(C)Cn1c(SCC(=O)Nc2ccc(Cl)cc2F)nc(O)cc1=O | inactive
4 | CCOc1ccccc1NC(=O)CCn1cnnn1 | inactive
5 | CCOC(=O)CNC(=O)CSc1ncccc1-c1nc2ccccc2[nH]1 | inactive
6 | CC1(C(=O)NS(=O)(=O)c2cccc(F)c2)CCN1C(=O)Cc1ccc(Cl)cc1Cl (stereo not given) | inactive
7 | COc1ccc(NC(=O)c2oc3ccc(S(=O)(=O)N4CCOCC4)cc3c2C)cc1 | 11.6 µM (active)
8 | Cn1ccc(=Nc2ccc(NC(=O)c3ccc(N=c4ccn(C)c5ccc([N+](=O)[O-])cc45)cc3)cc2)cc1 | 3.66 µM (active)
9 | O=C(Nc1ccccc1C(=O)Nc1ccncc1)c1ccc([N+](=O)[O-])cc1 | inactive
10 | Cc1ccc(S(=O)(=O)N2CCOCC2)cc1C(=O)Nc1ccccc1N1CCCC1 | inactive
11 | O=C1CCCC(O)=C1N=Nc1ccc2ncsc2c1 | inactive
12 | Cc1cc(=O)oc2c3c(cc(OCC(=O)NCCC(=O)N[C@@H](C)C(=O)O)c12)OC(C)(C)CC3 | inactive
13 | COc1ccc2c(c1)CCCO[C@]21O[C@H](CCO)C[C@H](O)[C@H]1O | inactive
14 | COc1ccc(S(=O)(=O)N2CCC(C(=O)OCC(=O)c3ccccc3)CC2)cc1[N+](=O)[O-] | inactive
15 | COc1ccc(Br)cc1CNC(=O)c1cc(=O)[nH]c2ccc(S(=O)(=O)N3CCCC3)cc12 | inactive
16 | O=C(CSc1nnc2c(n1)[nH]c1ccccc12)NC1CCCCC1 | inactive
17 | COc1ccc(C2OCC3(CO2)SC(=O)NC3=O)cc1OC (stereo not given) | inactive
18 | CN1CCN(C(=O)c2ccc(NC(=O)c3ccc(Br)o3)cc2)CC1 | inactive
19 | Cc1sc(NC(=O)c2ccc3ncsc3c2)c(C(N)=O)c1C | inactive
20 | CCc1nc(N2CCN(C(C)=O)CC2)c2c3c(sc2n1)CCCC3 | inactive
21 | Cc1sc2c(c1C)c(=O)n(-c1ccccc1)c(=O)n2CC(=O)NCC1CCCO1 (stereo not given) | inactive
22 | CCOC(=O)N1CCN(C(=O)c2ccccc2N(Cc2ccccc2)S(=O)(=O)c2ccc(OC)cc2)CC1 | 2.91 µM (active)
23 | CCOC(=O)N1CCN(C(c2ccnc3ccccc23)c2nnnn2-c2c(C)cccc2C)CC1 (stereo not given) | inactive
24 | CCCCN(CC)CCCNC(=O)Cn1ncc2c([nH]c3ccc(C)cc32)c1=O | inactive

Row | Structure (SMILES) | Potency
25 | O=C(O)CC(c1ccccc1F)N1Cc2ccccc2C1=O (stereo not given) | inactive
26 | Cc1cc(C)c2nc(-c3cccnc3)cc(C(=O)Nc3ccc(S(=O)(=O)Nc4onc(C)c4C)cc3)c2c1 | inactive
27 | C[C@@H]1NS(=O)(=O)c2cc(Cl)ccc2O[C@@H]1c1ccccc1 | inactive
28 | COc1ccc(/C=N/Nc2nc3ccccc3c(=O)[nH]2)cc1 | inactive
29 | O=C1OCC2=C1C(c1ccc(Cl)cc1)c1cc3c(cc1O2)OCO3 (stereo not given) | 29.1 µM (active)
30 | CC(=O)NCCC(=O)Nc1cc(S(=O)(=O)N2CCCCC2)ccc1Oc1cccc(C)c1 | inactive
31 | COCCNC(=O)CSc1nc2sccc2c(=O)n1-c1ccccc1 | inactive
32 | Cc1nn(CC(=O)NCc2ccccn2)c(C)c1[N+](=O)[O-] | inactive
33 | CC(C)(C)[C@H]1C=C(C(=O)NCc2ccccc2)O[C@@H](OCc2ccc(CO)cc2)C1 | 18.4 µM (active)
34 | Cc1noc(C)c1-c1ccc(C(=O)NCc2ccncc2)c2occc12 | 9.2 µM (active)
35 | COc1cc(SC)ccc1C(=O)Nc1nc(C)cs1 | 20.6 µM (active)
36 | Cc1nn(C)c(Cl)c1CN1CCC(n2nccc2NC(=O)C2CCCC2)CC1 | inactive
37 | COc1ccc2oc(-c3cccc(NC(=O)CSc4ccc(Cl)cc4)c3)nc2c1 | 20.6 µM (active)
38 | CN(C)CCSc1nc(N)c2c3c(sc2n1)COC(C)(C)C3 | inactive
39 | CC[C@@H](C)[C@@H](C(=O)N1CCN(C(=O)OC(C)(C)C)CC1)n1cc(CCC(=O)O)nn1 | inactive
40 | CCn1ccnc1CN1CCCC(C(=O)c2ccc3c4c(cccc24)CC3)C1 (stereo not given) | 7.31 µM (active)
41 | O=C(Nc1ccccc1Cl)/C(Cl)=C(\Cl)S(=O)c1ccccc1 (stereo not given) | 0.164 µM (active)
42 | N#Cc1c(NC(=O)c2ccc(N3CCOCC3)c([N+](=O)[O-])c2)sc2c1CCCC2 | inactive
43 | O=C1OC(c2ccc(Cl)cc2)=N/C1=C\c1cccnc1 | inactive
44 | O=C(CN(c1cc(C(F)(F)F)ccc1Cl)S(=O)(=O)c1ccccc1)NCc1cccnc1 | 20.6 µM (active)
45 | Cc1cc(C)cc(NC(=O)Cc2csc(C)n2)c1 | inactive
46 | Cc1ccc(-c2nc(Cn3c(=O)cc(-c4ccccc4)c4c(C)nn(C)c43)c(C)o2)cc1 | inactive
47 | CCCOc1ccc(/C=N/NC(=O)C2CC2)c(OCCC)c1 | inactive
48 | CC1(C)N=C(N)NC(Nc2ccc(Cl)cc2)=N1 | inactive

Row | Structure (SMILES) | Potency
49 | Cc1ccc(OCCC(=O)Nc2ccc(S(=O)(=O)Nc3nccs3)cc2)cc1 | inactive
50 | CC1CCN(c2oc(-c3ccccc3F)nc2C#N)CC1 | 16.4 µM (active)
51 | O=C(CN1CCN(C(=O)c2ccco2)CC1)Nc1ccc2c(c1)OCO2 | inactive
52 | Cc1ccc(S(=O)(=O)NN=C2CC(C)(C)CC(=O)C2(C)C)cc1 | inactive
53 | O=S(=O)(ON(c1ccccc1)S(=O)(=O)c1ccccc1)c1ccccc1 | inactive
54 | Cc1ccn2c(=O)c(NC(=O)c3cccc4ccccc34)c(C)nc2c1 | inactive
55 | O=C(NCc1cccs1)C1CCN(S(=O)(=O)c2ccc(Cl)cc2)CC1 | inactive
56 | c1cncc(-c2nnc3n2C2(CCCCC2)Cc2ccccc2-3)c1 | inactive
57 | CCOC(=O)Cn1c(-c2cccnc2Cl)nc2ccccc21 | inactive
58 | Cc1cccc(-n2ncc(C(=O)N3CCc4ccccc4C3)c2C2CCN(C(=O)OC(C)(C)C)CC2)c1 | inactive
59 | CCN(CC)CCCNC(=O)COc1ccc2oc3c(c2c1)CCCC3 | inactive
60 | Cc1ccc2nc(NC(=O)C3CSC4(C)CCC(=O)N34)sc2c1 (stereo not given) | inactive
61 | O=C(N[C@@H](Cc1ccccc1)C(=O)OCc1ccccc1)c1nc[nH]c1C(=O)NC1CCNCC1 | inactive
62 | C=CCn1c(SCC(=O)NC)nnc1C12CC3CC(CC(C3)C1)C2 | inactive
63 | CC(=O)Nc1ccc(S(=O)(=O)Oc2ccc(Br)cc2C(=S)N2CCOCC2)cc1 | inactive
64 | COc1ccc(N2CCC(CNC(=S)Nc3c(C)cccc3C)C2)cc1 (stereo not given) | 23.1 µM (active)
65 | COC(=O)c1sccc1NC(=O)CCC1CCCC1 | inactive
66 | COc1ccc(C(=O)N2CCCC(C(=O)c3ccccc3OC)C2)cc1OC (stereo not given) | inactive
67 | O=S(=O)(NCCc1ccccn1)c1cc(Cl)cc(Cl)c1O | inactive
68 | O=C(O)c1ccc(NC(=O)c2cn(-c3ccccc3)nc2-c2ccc(Cl)cc2)cc1 | 20.6 µM (active)
69 | Cn1c(CC2Sc3ccccc3NC2=O)nnc1SCC(=O)c1ccc(Cl)cc1 (stereo not given) | inactive
70 | CCOC(=O)/C=c1\s/c(=C\c2ccccc2OC)c(=O)n1CC(=O)N1CCOCC1 | inactive
71 | COc1cc(CCC(=O)Nc2ccncc2Cl)cc(OC)c1OC | inactive
72 | O=C(CSc1ncn[nH]1)Nc1nc2c(F)c(F)c(F)cc2s1 | inactive

Row | Structure (SMILES) | Potency
73 | CCOc1ccc2[nH]c(=S)sc2c1 | 18.4 µM (active)
74 | CCOC(=O)N1CCC(Nc2c(NCCN3CCN(c4cccc(Cl)c4)CC3)c(=O)c2=O)CC1 | inactive
75 | CCC(CC)c1nn2cc(-c3ccccc3)nc2s1 | inactive
76 | NCCC[C@H](N)CC(=O)N[C@H]1CNC(=O)[C@H]([C@H]2C[C@H](O)NC(N)=N2)NC(=O)/C(=C/NC(N)=O)NC(=O)[C@H](CO)NC(=O)[C@H](CO)NC1=O (β3hOrn-[Dap]SS[ΔAla(Z-3-ureido)][X12]; lactam 1-C) | inactive
77 | COc1ccccc1N1CCN(CC(=O)NC(=O)NCc2ccco2)CC1 | inactive
78 | O=C(NCCCn1ccnc1)c1ccccc1F | inactive
79 | O=C(Nc1ccc(S(=O)(=O)N2CCCCC2)cc1)c1cnccn1 | inactive
80 | CC(=O)Nc1ccc(NC(=O)CCCNC(=O)c2ccc(Cl)cc2)cc1 | inactive
81 | O=C(NC1Cc2ccccc2C1)c1cc(COc2cccc(C(F)(F)F)c2)on1 | inactive
82 | COc1ccccc1C(=O)OCC(=O)Nc1cccc(S(=O)(=O)NC2=NCCCCC2)c1 | inactive
83 | Cc1ccc(S(=O)(=O)NCC(=O)N2CCN(c3ccccn3)CC2)cc1 | inactive
84 | COc1cc(NC(=S)NNC(=O)CC(C)C)c(OC)cc1Cl | inactive
85 | CC1(C(=O)Nc2ccc3c(c2)OCCO3)CN(S(C)(=O)=O)CC(=O)N1Cc1cccc(F)c1 (stereo not given) | inactive
86 | C=CCN(CC=C)S(=O)(=O)c1ccc(C(=O)Nc2nc3c(s2)CCc2ccccc2-3)cc1 | 16.4 µM (active)
87 | C=C1CCN([C@@H](Cc2ccccc2)C(=O)N2CCOCC2)S(=O)(=O)c2ccccc21 | inactive
88 | CCOc1ccc(C(CC(=O)O)NC(=O)Cc2ccccc2)cc1OC (stereo not given) | inactive
89 | COc1cc(C)c(C)cc1S(=O)(=O)N1CCCc2ccccc21 | 16.4 µM (active)
90 | COC(=O)[C@@H]1C[C@@]2(O)[C@@H](O)[C@@H](O)[C@@H](O)C[C@H]2N1Cc1ccc(C)s1 | inactive
91 | COc1ccccc1NC(=O)c1cc(Cl)nnc1Cl | inactive
92 | Cc1sc2nc(SCCO)n(-c3ccccc3)c(=O)c2c1C | 13 µM (active)
93 | Cc1ccc(CCNC(=O)Cn2c(-c3cccs3)cc3cc(F)ccc32)cc1 | 18.4 µM (active)
94 | COc1cc(OC)cc(C(=O)NNC(=O)CNC(=O)c2ccc(Br)o2)c1 | inactive
95 | COc1ccc(-c2nnc(SCC(=O)Nc3cccnc3Cl)n2C)cc1 | inactive
